Our source for the z-score and composite z-score values is PubChem BioAssay.

Calls of active or inactive are those of the source. Unless noted, the rule behind the calls is not given here.

Test [1] is described as follows: compound effects on lung adenocarcinoma cell viability – A549, calcein-AM fluorescence, 48 h, basal, profiling panel (AID 1162). Note: test concentration not given here. To be noted: higher = more signal.
Test [2] can be described thus: compound effects on differentiated 3T3-L1 adipocyte viability – cell-based, 3T3-L1 adipocytes, calcein-AM fluorescence, 48 h, basal, profiling panel (AID 1163). Note: test concentration not given here. To be noted: 3T3-L1 adipocytes viability, higher = more signal.
Test [3] can be described thus: compound effects on hepatocellular carcinoma cell viability – HepG2, calcein-AM fluorescence, 48 h, basal, profiling panel (AID 1164). Note: test concentration not given here. To be noted: higher = more signal.
Test [4] in a line: compound effects on multiple myeloma cell viability – MM1S, calcein-AM fluorescence, 48 h, basal, profiling panel (AID 1165).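 Note: viability of MM1S multiple myeloma cells under basal unstimulated conditions; test concentration not given here.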 To be noted: higher = more signal.
The nature of test [5]: calcein-AM signal in unstimulated myeloma cells – cell-based, calcein-AM fluorescence, 48 h, PK04 Diversity Set, profiling panel (AID 1166).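 Note: cells grown under basal conditions without added stimulus; test concentration not given here.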 To be noted: RPMI8226 myeloma viability, higher = more signal.
The nature of test [6]: JC-1 mitochondrial signal, unstimulated HepG2 cells – cell-based, JC-1 fluorescence, 24 h, 100 nL compound, profiling panel (AID 1167). Note: test concentration not given here. To be noted: HepG2 mitochondrial potential, higher = more signal.
The nature of test [7]: JC-1 mitochondrial signal, unstimulated adipocytes – cell-based, JC-1 fluorescence, 3T3-L1 adipocytes, 24 h, 100 nL compound, profiling panel (AID 1168). Note: test concentration not given here. To be noted: JC-1 mitochondrial fluorescence, higher = more signal, called active from +8 up or from −8 down.
Test [8] in a line: JC-1 mitochondrial signal, unstimulated myeloma cells – cell-based, JC-1 fluorescence, RPMI8226, 24 h, 100 nL compound, profiling panel (AID 1169). Note: test concentration not given here. The conditions noted are these: JC-1 mitochondrial potential fluorescence, higher = more signal.
Test [9] in a line: JC-1 mitochondrial signal, unstimulated MM1S myeloma – cell-based, JC-1 fluorescence, 24 h, 100 nL compound, profiling panel (AID 1170). Note: test concentration not given here. To be noted: MM1S mitochondrial potential, higher = more signal.
A short description of test [10]: resazurin metabolic signal in A549 cells – cell-based, resazurin fluorescence, 24 h, PK04 Diversity Set, profiling panel (AID 1171). Note: test concentration not given here. The conditions noted are these: A549 viability, higher = more signal, called active from +8 up or from −8 down. On the technique in general: Resazurin is reduced to fluorescent resorufin, in cell work by metabolically active cells.
The nature of test [11]: resazurin metabolic signal in HepG2 cells – cell-based, resazurin fluorescence, 24 h, PK04 Diversity Set, profiling panel (AID 1172). Note: test concentration not given here. The conditions noted are these: HepG2 viability, higher = more signal.
The nature of test [12]: budding yeast growth changes without added modifier – OD600, strain BY4716, 24 h, basal condition, primary screen (AID 1173). The conditions noted are these: S. cerevisiae BY4716 growth, OD600, 24 h; higher = more signal, called active from +8 up or from −8 down.
Test [13] in a line: viability profiling in MM1S myeloma cells – cell-based, resazurin fluorescence, basal, 24 h, PK04 Diversity Set, profiling panel (AID 1174). Note: test concentration not given here. To be noted: higher = more signal, called active from +8 up or from −8 down.
The target in test [14] is Dihydroorotate dehydrogenase (quinone), mitochondrial (Plasmodium falciparum (isolate 3D7)) (UniProt Q08210). The test can be described thus: inhibition of P. falciparum DHODH – biochemical, C-terminal His tag, absorbance 600 nm, primary screen (AID 1175).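 Note: recombinant parasite enzyme with a five histidine tag at its C terminus; test concentration not given here.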 The conditions noted are these: PfDHODH enzyme, DCIP absorbance 600 nm; higher = more signal, called active from +8 up or from −8 down.
Sequence of Dihydroorotate dehydrogenase (quinone), mitochondrial (Plasmodium falciparum (isolate 3D7)) (Q08210 whole entry, looked up): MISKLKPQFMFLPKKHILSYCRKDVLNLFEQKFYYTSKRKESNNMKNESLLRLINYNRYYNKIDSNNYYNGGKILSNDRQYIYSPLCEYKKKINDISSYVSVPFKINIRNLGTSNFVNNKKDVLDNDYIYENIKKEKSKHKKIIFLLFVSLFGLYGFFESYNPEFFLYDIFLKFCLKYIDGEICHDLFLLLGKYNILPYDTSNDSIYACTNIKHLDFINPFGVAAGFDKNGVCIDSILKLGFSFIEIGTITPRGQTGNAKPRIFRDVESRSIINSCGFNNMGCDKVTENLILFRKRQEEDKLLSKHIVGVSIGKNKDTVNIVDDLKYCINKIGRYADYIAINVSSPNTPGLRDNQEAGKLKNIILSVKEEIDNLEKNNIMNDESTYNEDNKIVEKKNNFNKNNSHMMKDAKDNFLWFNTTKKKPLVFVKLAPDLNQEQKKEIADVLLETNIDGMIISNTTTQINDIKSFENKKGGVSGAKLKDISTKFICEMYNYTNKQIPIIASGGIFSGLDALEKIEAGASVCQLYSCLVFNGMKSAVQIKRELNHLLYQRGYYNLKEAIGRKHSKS

Test [15] is described as follows: inhibition of PAO1 biofilm formation – strain PAO1, LB-PBS medium, absorbance 600 nm, primary screen (AID 1176). Note: test concentration not given here. To be noted: P. aeruginosa PAO1 growth/biofilm, A600, 12 h; higher = more signal.
Test [16] in a line: growth modulation of vineyard yeast isolate – strain RM11-1a, OD600, basal, 24 h, primary screen (AID 1177).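 Note: cultures grown under basal conditions with no added stressor; test concentration not given here.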 To be noted: S. cerevisiae RM11-1a growth, OD600, 24 h; higher = more signal, called active from +8 up or from −8 down.
Test [17] can be described thus: growth of efflux-deficient E. coli DRC39 – strain DRC39, OD650, 24 h, E. coli filamentation inducers, primary screen (AID 1178).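 Note: growth measured as culture turbidity by optical density at 650 nm; test concentration not given here.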 To be noted: E. coli DRC39 acrAB, higher = more signal, called active from +8 up or from −8 down.
A short description of test [18]: growth of efflux-deficient E. coli DRC39 – strain DRC39, OD650, 48 h, E. coli filamentation inducers, primary screen (AID 1179).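 Note: screen aims at cell division blockers that make cells filament.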 To be noted: E. coli DRC39 delta-acrAB growth, higher = more signal, called active from +8 up or from −8 down.
The nature of test [19]: viability profiling in RPMI8226 myeloma cells – cell-based, resazurin fluorescence, basal, 24 h, PK04 Diversity Set, profiling panel (AID 1180).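 Note: RPMI8826 multiple myeloma cell line at 5000 cells per well; test concentration not given here.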 To be noted: higher = more signal.
Test [20] concerns the target E3 ubiquitin-protein ligase XIAP (Homo sapiens) (UniProt P98170). The test can be described thus: small molecules binding XIAP protein – biophysical, small-molecule microarray, fluorescence 635 nm, primary screen (AID 1181).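 Note: score merges 667 nm emission and signal to noise over triplicate slides.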 The conditions noted are these: higher = more signal.

Sequence of E3 ubiquitin-protein ligase XIAP (Homo sapiens) (P98170 whole entry, looked up): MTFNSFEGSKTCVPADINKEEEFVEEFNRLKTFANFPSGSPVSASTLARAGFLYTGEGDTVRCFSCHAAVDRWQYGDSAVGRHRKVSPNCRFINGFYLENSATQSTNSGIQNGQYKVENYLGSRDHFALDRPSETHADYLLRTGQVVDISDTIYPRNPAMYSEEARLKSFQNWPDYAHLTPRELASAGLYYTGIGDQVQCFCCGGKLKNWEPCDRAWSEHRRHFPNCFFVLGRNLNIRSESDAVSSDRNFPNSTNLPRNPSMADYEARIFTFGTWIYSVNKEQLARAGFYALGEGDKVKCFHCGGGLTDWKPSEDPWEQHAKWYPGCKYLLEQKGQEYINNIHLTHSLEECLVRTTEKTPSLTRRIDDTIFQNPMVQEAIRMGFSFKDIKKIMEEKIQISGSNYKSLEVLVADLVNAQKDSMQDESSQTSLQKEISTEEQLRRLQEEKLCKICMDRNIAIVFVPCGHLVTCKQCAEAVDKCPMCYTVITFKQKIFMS

On to `CC(C)OC(=O)CC(=O)CC(O)c1ccc(C#N)cc1` (stereo not given), for which the z-score in test [1] is 0.633; in test [2] it was 0.612; in test [3], 1.01; in [4] it was 0.526; in test [5], -0.116; in test [6], 0.615. In addition, the z-score in test [7] was 0.497 (inactive); in test [8], -0.0971; in [9] it was -1.44; in test [10], 0.617 (inactive); in test [11], 0.602; in test [12], -0.0106 (inactive). Besides, the z-score in test [13] is 0.8 (inactive); in test [15], -0.088 (inactive); in test [16], -0.608 (inactive); in test [17], -0.0611 (inactive); in test [18], 1.44 (inactive); in test [19] it was 1.43. In addition, the composite z-score in [14] is -1.12 (inactive); in test [20] it was -0.194.

Consider `CC(=O)Nc1cc(Br)ccc1C(=O)O`, for which the z-score in test [1] is 0.665; in test [2], 0.747; in [3], 0.332; in [4], -0.906; in test [5], -0.178; in [6] it was -0.598. Moreover, the z-score in test [7] is -0.672 (inactive); in test [8] it was -0.685; in [9] it was 1.05; in test [10] it was -0.243 (inactive); in [11], -0.128; in [12], 0.311 (inactive). The z-score in test [13] is 0.161 (inactive); in test [15] it was -0.103 (inactive); in [16], -0.129 (inactive); in test [17], -0.141 (inactive); in test [18] it was -0.535 (inactive); in test [19] it was 0.357. The composite z-score in test [14] was -0.398 (inactive); in test [20] it was -0.239.

With `CCC(CC)C(O)C1C=CC2C(=O)N(c3ccccc3)C(=O)C2N1Nc1ccc(C#N)cc1` (stereo not given), the z-score in test [1] is 0.313; in [2] it was -0.534; in test [3], -0.136; in test [4], 0.436; in test [5], -0.452; in test [6], -1.03. For the same compound, the z-score in [7] was -1.29 (inactive); in test [8] it was -0.659; in test [9] it was -0.0284; in [10] it was 0.158 (inactive); in [11], -0.813; in [12] it was -0.174 (inactive). For the same compound, the z-score in test [13] was -0.253 (inactive); in [15] it was 1.55 (inactive); in test [16], -0.358 (inactive); in test [17], -0.698 (inactive); in test [18] it was 0.133 (inactive); in test [19] it was -0.308. The composite z-score in [14] is -1.69 (inactive); in [20], -0.101.

Regarding `C=CCOC(=O)[C@@H]1[C@H]2C(=O)O[C@H](c3ccccc3)[C@H](c3ccccc3)N2[C@H](c2ccc(OCCOC(=O)[C@@H]3C[C@@H]4C(=O)NCC(=O)N4[C@@H]3c3cccc(OCCO)c3)cc2)[C@@]12C(=O)Nc1ccc(I)cc12`, the z-score is 0.0646 in [1]; 0.904 in test [2]; 0.646 in test [3]; -0.0922 in [4]; 0.129 in test [5]; -0.941 in test [6]. The z-score in test [7] was 1.47 (inactive); in test [8], -0.446; in test [9], -1.08; in [10], 0.0716 (inactive); in test [11] it was 0.0068; in test [12], 1.24 (inactive). Besides, the z-score was 0.132 (inactive) in test [13]; 2.17 (inactive) in test [15]; 1.65 (inactive) in test [16]; 0.451 (inactive) in test [17]; 0.17 (inactive) in test [18]; 0.487 in test [19]. The results for the composite z-score in [14] and in test [20] were -0.173 (inactive) and 0.0586, respectively.

Regarding `CCCCCCc1nc(CCCc2cc3c(c(CCCCCC)n2)[Si](C(C)C)(C(C)C)OC3)cc2c1[Si](C(C)C)(C(C)C)OC2`, the z-score is -2.42 in test [1]; 1.78 in test [2]; -1.47 in test [3]; -3.28 in test [4]; -4.35 in test [5]; 0.535 in test [6]. Further, the z-score in test [7] was 0.705 (inactive); in [8] it was -1.1; in [9], -0.553; in [10], 1.75 (inactive); in test [11], -0.0097; in test [12], -0.528 (inactive). Moreover, the z-score in [13] is 0.129 (inactive); in test [15] it was 0.374 (inactive); in test [16], 0.539 (inactive); in test [17] it was -0.214 (inactive); in [18], -0.728 (inactive); in test [19], -0.655. In addition, the composite z-score in test [14] was -2.32 (inactive); in [20] it was -0.0829.

For the compound `C=CCNC(=O)[C@@H]1[C@H]2C(=O)O[C@H](c3ccccc3)[C@H](c3ccccc3)N2[C@H](c2ccc(O)cc2)[C@@]12C(=O)N(C(=O)OCCOC)c1ccccc12`, the z-score in [1] was 0.231; in test [2], 2.01; in test [3], 0.0902; in test [4] it was -0.549; in test [5], -1.52; in [6], -0.338. The z-score in [7] was 0.951 (inactive); in test [8], 0.104; in test [9], -0.0916; in [10], 0.425 (inactive); in test [11] it was 0.09; in test [12] it was 0.57 (inactive). Also, the z-score in test [13] was 0.177 (inactive); in test [15] it was 0.817 (inactive); in [16] it was 1.01 (inactive); in [17] it was -0.233 (inactive); in [18] it was -0.33 (inactive); in test [19], 0.209. The composite z-score was -0.186 (inactive) in [14] and -0.17 in [20].

Consider `COC(=O)C(CC#Cc1ccc2c(c1)[C@]1(C(=O)N2)[C@H](c2ccc(OCCO)cc2)N2[C@H](c3ccccc3)[C@H](c3ccccc3)OC(=O)[C@H]2[C@@H]1C(=O)NC[C@H](O)c1ccccc1)C(=O)OC`, for which the z-score was 0.876 in [1]; 1.04 in [2]; 1.31 in test [3]; -1.67 in test [4]; -1.2 in test [5]; -1.13 in test [6]. Further, the z-score is 0.833 (inactive) in test [7]; -1.29 in [8]; -1.35 in [9]; 0.795 (inactive) in test [10]; 0.722 in [11]; 1.51 (inactive) in test [12]. Also, the z-score was 0.343 (inactive) in test [13]; 1.05 (inactive) in [15]; 3.39 (inactive) in [16]; 0.602 (inactive) in test [17]; 0.869 (inactive) in [18]; -0.47 in test [19]. Further, the composite z-score was 0.676 (inactive) in test [14] and 0.104 in test [20].

With `C[N+](C)(C)CCCCCCNC(=O)[C@H]1C[C@H]2C(=O)N3CCC[C@H]3C(=O)N2[C@H]1c1ccc(O)cc1`, the z-score in test [1] was -0.827; in test [2] it was 0.262; in [3] it was -1.14; in [4], 0.327; in test [5] it was 0; in test [6], -1.4. For the same compound, the z-score was 0.435 (inactive) in [7]; -0.655 in test [8]; -0.439 in test [9]; 0.194 (inactive) in test [10]; 0.202 in [11]; -0.652 (inactive) in test [12]. Further, the z-score in test [13] is 0.488 (inactive); in [15], 2.48 (inactive); in [16] it was -0.201 (inactive); in test [17], -0.834 (inactive); in test [18] it was -1.15 (inactive); in test [19], -0.603. Also, the composite z-score in test [14] was -2.18 (inactive); in test [20] it was 0.127.
